From PubChem
Lassa entry inh: inhibitors of Lassa virus binding or cell entry. Potency, µM (series often up to 37.9 µM), inactives show top-dose activity change, negative = inhibition, actives largely listed as inhibitors. 300,000 tested, 1.2% active. Lassa virus pseudotype entry inhibition, cell reporter; calls by dose curve; tested in HEK293 cells; further: potency means the concentration at half of the fitted maximal effect; nearly all actives have a fitted effect of over 50% in size
FMDV antiviral: antivirals against foot and mouth disease virus | FMDV antiviral cell-based qHTS | Potency, µM (series often up to 57.9 µM), without a hit: top-dose activity change, negative = inhibition, usual class: inhibitors | 410,000 tested, 1.2% active | AID 1159524; calls by dose curve; tested in HEK293T cells; further: read-out not given here; potency means the concentration at half of the fitted maximal effect; nearly all actives have a fitted effect of over 45% in size
HCMV antiviral: human cytomegalovirus inhibition. HFF cells, HCMV-luciferase reporter, 72 h; active compounds read low. activity change, negative = inhibition, % at 57.5 µM. 410,000 tested, 4.5% active; in the data active means activity change below about -60%; inconclusive means no clear call, values can overlap the other calls; inactive means above about -39%
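HFF cells seeded 16 h at 37C, treated with compounds, infected with luciferase-reporter HCMV at MOI 1 PFU/cell; luciferase read at 72 h post infection, normalized to buffer-only and Salinomycin controls.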
MARV entry inh: Marburg virus entry inhibition; Marburg virus pseudotyped entry inhibition, cell reporter; Potency, µM (highest dose often 37.8 µM), inactives show top-dose activity change, negative = inhibition, usual class: inhibitors; 300,000 tested, 1.8% active; calls by dose curve; tested in HEK293 cells; further: potency means the concentration at half of the fitted maximal effect
Numbers without * were called inactive; ? = inconclusive; / = no result given; ! = a repeat was not active; [ ] = remark or other dose. Hits are enriched below; roughly 6.2% of the tested compounds scored in any of these assays. On the % scale 0 is the no-effect control and ±100 the full control effect.

SMILES	Lassa entry inh	FMDV antiviral	HCMV antiviral	MARV entry inh
NC(=NCc1ccccc1)NC(=O)c1nc(Cl)c(N)nc1N	13.8%	-0.1%	13.8	10µM*!
CCc1ccc(C(=O)c2cn(CC(=O)Nc3ccc4c(c3)OCO4)c3ccc(Cl)cc3c2=O)cc1	16.0%[46.1 µM]	-18.2%	-6.5	11.1%[46.1 µM]
COc1ccc(NC(=O)C2CCN(S(C)(=O)=O)CC2)c(OC)c1	/	-10.7%	-24.5	/
CCCCNC(=O)c1ccc(CNS(=O)(=O)c2ccc(Br)cc2)cc1	/	1.8%	13.4	/
CN(C)CCCN(C(=O)c1cc(-c2cccs2)nc2ccccc12)c1nc2c(F)cccc2s1	?	-16.7%	-8.5	11.2µM*
CCOc1ccc(C(=O)Nc2cccc(C(=O)O)c2C)cc1Cl	9.2µM*	1.78µM*	?	5.8µM*
Cc1nnc(SCC(=O)c2c(N)n(Cc3ccccc3)c(=O)n(C)c2=O)n1C	-9.3%[46.1 µM]	-7.9%	-33.1	2.2%[46.1 µM]
O=C(N/N=C\c1c(F)c(F)c(F)c(F)c1F)c1ccc(-c2ccccc2)cc1	6.0%	8.1%	-68.8*	9.6%
COc1ccc(S(=O)(=O)N2CCN(c3ccccc3OC)CC2)cc1OC	-14.9%	-16.2%	-10.0	2.5%
CCOc1ccc(NC(=O)c2c(NCc3cccnc3)sc3c2CCC(C)C3)cc1 (stereo not given)	7.9%[46.1 µM]	35.7%	20.7	/
Oc1ccc(-c2cn3ccccc3n2)cc1	/	9.6%	72.3	/
C(=C\c1ccccc1)/CN1CCN(c2ncnc3c2oc2ccccc23)CC1	-15.5%	20µM*	-72.7*	?
Cc1oc(-c2ccc(Cl)cc2)nc1CN1CCCC(C(=O)N2CCOCC2)C1 (stereo not given)	/	?	-37.9	/
COCCCNC(=O)c1ccc(N2CCOCC2)c(NS(=O)(=O)c2ccc(OC)cc2)c1	3.5%	/	2.6	4.0%
COc1ccc(NS(=O)(=O)c2cccc(C(=O)NNC(=O)c3cc(C)oc3C)c2)cc1	-12.9%	-4.2%	-100.9*	-16.3%
c1cc2c(cc1Nc1nc(-c3ccc4c(c3)OCO4)cs1)OCCO2	?	16.5%	17.3	13.6%
COC(=O)[C@@H]1C[C@@]2(O)[C@H](O)[C@H](O)[C@H](O)C[C@H]2N1Cc1cccc2ccccc12	/	-23.4%	-3.8	/
NNc1cc(C(=O)O)ccc1Cl	-24.7%	-15.4%	-24.2	-2.8%[46.1 µM]
COc1cccc(NC(=O)COc2ccc(Br)c(C)c2)c1	/	61.4%	21.9	/
COc1nnc(-c2ccc(N3CCOCC3)c(NC(=O)c3ccc(C)cc3)c2)c2ccccc12	0.1%	?	-28.0	?
CC(=O)N1c2ccc(S(=O)(=O)NCCC(=O)Nc3ncccc3C)cc2CC1C (stereo not given)	2.9%[46.1 µM]	-4.2%	?	11.1%[46.1 µM]
COc1cc(C2CC(=O)Nc3cc4c(cc32)OCCO4)cc(Br)c1OC (stereo not given)	?	-15.3%	-80.6*	?
O=C(NCCCc1ccccc1)c1c(O)nc2sccn2c1=O	13.9%	-2.6%	-63.9*	-8.7%
Cc1nn(Cc2ccc(Cl)c(Cl)c2)c(C)c1NC(=O)c1cc(-c2ccc3c(c2)OCO3)on1	?	?	-72.9*	6.51µM*
CC(C)(C)c1ccc(OCc2ccc(C(=O)N/N=C3\CC4CC=CC34)cc2)cc1 (stereo not given)	-19.3%	10.9%	-68.2*	0.3%
SMILES	Lassa entry inh	FMDV antiviral	HCMV antiviral	MARV entry inh
CCCCCc1c(-c2cccc(F)c2)ncn1CCc1ccccc1OC	/	22.4µM*	?	/
CSc1nc2ccc(Br)cc2[nH]1	-1.1%	17.6%	-39.7	?
CCOc1ccc(NC(=O)NC(C)CC)cc1 (stereo not given)	11.1%[46.1 µM]	-5.4%	-9.0	?
COc1cccc(-c2csc(N3CCN(C(=S)Nc4cccc(C)c4)CC3)n2)c1	/	-22.5%	-67.1*	/
Cc1cccc(N2CC(C(=O)O)CC2=O)c1 (stereo not given)	-3.2%	16.7%	-8.2	9.9%[46.1 µM]
O=C(c1ccc(Cl)cc1)C1CCCN(Cc2ccc3ncccc3c2)C1 (stereo not given)	/	?	-75.3*	?
N=C(N)SCc1cn(-c2ccccc2)nc1-c1ccc(Br)cc1	?	20µM*	-87.1*	?
COc1ccc(-c2nc3sc(CCNC(=O)C(=O)Nc4cc(F)ccc4F)c(C)n3n2)cc1	1.5%[46.1 µM]	13.5%	-11.6	/
CC(=O)Oc1cccc(C2=CC(=O)CC(C)(C)C2=O)c1	/	0.0%	2.0	/
Cc1cc(NC(=O)NC(=O)c2ccc(F)cc2F)n[nH]1	15.8µM*	-20.3%	25.0	?
CC(=O)N(CN1C(=O)c2ccc([N+](=O)[O-])cc2C1=O)c1cccc(C(=O)O)c1	/	-15.2%	-11.4	/
CC(NCc1ccc(Cl)cc1)C(O)c1ccccc1 (stereo not given)	21.7%	/	-6.7	?
COc1cccc(N2CCN(C(=S)NCc3ccco3)CC2)c1	9.2%	15.5%	7.0	-11.4%
CCN(CC)C(=O)c1ccc(Nc2nnc(-c3ccc(C)c(S(=O)(=O)NC)c3)c3ccccc23)cc1	?	25.4%	?	/
CCN(CC)S(=O)(=O)c1cccc(NC(=O)c2ccc(Br)cc2)c1	-25.8%	25.1µM*	?	-45.6%[46.1 µM]
O=S(=O)(c1ccc(N=C2NN=C(c3cc(F)ccc3F)CS2)cc1)N1CCOCC1	12.6µM*	-28.7%	-98.8*	5.01µM*
O=c1[nH]c(Nc2ccc3c(c2)OCCO3)nnc1Cc1ccccc1	-17.6%	-6.4%	-73.2*	21.8%[46.1 µM]
COc1ccc(COc2cc(-c3cccc(OC)c3)nc3ccc(N)cc23)cc1	?	-8.6%	-90.1*	?
COc1ccc(C(=O)Cn2nc(CNc3ccc(Br)cc3)[n+]3c2CCCCC3)cc1	-27.1%	-15.8%	-60.5*	?
CCN1CCN(S(=O)(=O)c2cc(OCC(=O)NC3CCCCC3)c(C)cc2Cl)CC1	-25.9%	?	-65.0*	?
CS(=O)(=O)c1ccc(C(=O)OCC(=O)N2CCOCC2)cc1[N+](=O)[O-]	/	?	-79.5*	/
COc1ccc2oc(C(=O)Nc3ccc(S(=O)(=O)N(C)C4CCN(C)CC4)cc3)c(C)c2c1	/	?	-112.5*	/
NC(=O)c1ccsc1NC(=O)CN1C(=O)NC2(CCCCC2)C1=O	/	-15.6%	-104.6*	/
OCCCNc1nnc(-c2ccccc2)c2ccccc12	/	-9.2%	-8.6	/
Cc1nnc(NC(=O)c2ccc(N3CCCC3=O)cc2)s1	6.3%	83.5%	72.0	27.8%
SMILES	Lassa entry inh	FMDV antiviral	HCMV antiviral	MARV entry inh
Cn1cnc2nc(Cl)nc(Cl)c21	?	?	-71.7*	?
COc1ccccc1/C=C/C(=O)NCCC1=CCCCC1	7.94µM*	0.0%	-18.0	?
CCC1=C(NCc2ccccc2)COC1=O	/	-6.8%	1.6	/
C=CCN1CCCC1CNC(=O)c1cc2[nH]nnc2cc1OC (stereo not given)	/	-8.8%	-68.1*	/
CCOC(=O)N1CCN(C(=O)c2ccc3nc4ccsc4c(=O)n3c2)CC1	/	-16.8%	38.6	/
COc1ccccc1N1CCN(c2cc(N3CCCC3)nc(C)n2)CC1	-8.3%	10.8%	-103.5*	4.0%
Cc1ccc(NC(=O)CSc2ncccc2C(=O)Oc2cccc([N+](=O)[O-])c2)cc1Cl	?	11.9%	20.7	?
